# Results published in publication PMC4336329 (PLoS ONE, 2015).
# Hit rate of the full screen: of about 310,000 compounds, about 14,000 (4.5%) showed an effect of 50% or more. Effects have a minus sign here. The sample holds strong results, similar compounds and a random draw of the others, so the mix is not that of the screen.
# Target: human ether-à-go-go-related gene (hERG) potassium channel (human, UniProt Q12809)
# Experiment: primary screen, population patch clamp on CHO cells stably expressing hERG; higher = less effect of the substance
# 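Further: peak tail current of the secondary pulse compared with the same well before compound.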
# Sequence of human ether-à-go-go-related gene (hERG) potassium channel (Q12809 whole entry, looked up): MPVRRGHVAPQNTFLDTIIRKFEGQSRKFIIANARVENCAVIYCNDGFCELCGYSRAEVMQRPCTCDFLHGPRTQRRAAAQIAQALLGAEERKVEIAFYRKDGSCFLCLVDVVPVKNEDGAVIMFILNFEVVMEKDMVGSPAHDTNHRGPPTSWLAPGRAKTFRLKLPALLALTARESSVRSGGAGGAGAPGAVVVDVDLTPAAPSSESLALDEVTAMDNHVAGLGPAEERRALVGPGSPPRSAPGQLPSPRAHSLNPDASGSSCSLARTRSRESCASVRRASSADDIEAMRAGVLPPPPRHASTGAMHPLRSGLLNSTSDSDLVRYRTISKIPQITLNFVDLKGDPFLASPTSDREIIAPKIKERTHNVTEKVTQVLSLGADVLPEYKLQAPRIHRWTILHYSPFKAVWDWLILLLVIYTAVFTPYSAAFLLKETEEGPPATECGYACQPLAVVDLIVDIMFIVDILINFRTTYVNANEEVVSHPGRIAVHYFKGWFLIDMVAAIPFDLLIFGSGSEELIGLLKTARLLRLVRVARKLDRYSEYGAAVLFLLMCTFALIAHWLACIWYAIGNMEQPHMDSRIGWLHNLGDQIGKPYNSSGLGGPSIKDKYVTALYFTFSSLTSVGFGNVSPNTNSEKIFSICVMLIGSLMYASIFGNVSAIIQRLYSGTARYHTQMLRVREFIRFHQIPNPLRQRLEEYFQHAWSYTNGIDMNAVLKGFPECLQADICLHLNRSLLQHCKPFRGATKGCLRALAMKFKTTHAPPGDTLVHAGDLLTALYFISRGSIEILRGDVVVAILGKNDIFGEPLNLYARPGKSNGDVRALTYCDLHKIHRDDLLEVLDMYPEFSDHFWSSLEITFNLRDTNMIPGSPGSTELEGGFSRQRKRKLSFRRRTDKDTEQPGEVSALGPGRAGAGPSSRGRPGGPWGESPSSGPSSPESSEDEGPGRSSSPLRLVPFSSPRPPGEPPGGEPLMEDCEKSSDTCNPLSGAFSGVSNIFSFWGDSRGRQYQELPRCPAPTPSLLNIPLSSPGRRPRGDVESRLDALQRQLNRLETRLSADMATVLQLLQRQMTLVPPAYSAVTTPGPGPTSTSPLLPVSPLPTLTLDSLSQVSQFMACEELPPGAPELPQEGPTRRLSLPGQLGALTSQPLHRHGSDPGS
row,SMILES,"hERG current change (%, negative = inhibition) at 10uM [%]"
1,CCN(C(=O)CSc1nc2ccccc2n1CC)C1CCS(=O)(=O)C1 (stereo not shown),0.264
2,COc1ccccc1/C=N/NC(=O)CC(=O)NCCc1ccccc1,12.1
3,O=C(COC(=O)c1ccccc1C(=O)c1ccccc1)NCCc1ccccc1,-64.8
4,COC(=O)c1cc(S(=O)(=O)NCC2CCN(CCc3ccc(OC)cc3)CC2)cn1C,-61.2
5,Cc1ccc(C(=O)N/C(=C\c2ccc([N+](=O)[O-])cc2)C(=O)NCCc2ccccc2)cc1,-33.8
6,O=C(COC(=O)c1cc([N+](=O)[O-])ccc1N1CCOCC1)Nc1c(Cl)cccc1Cl,-5.53
7,O=C(Nc1ccc(-n2cccn2)cc1)C1CCN(Cc2ccccn2)CC1,-16.7
8,CCOC(=O)Cc1nn(C(C)C)c(=O)c2ccccc12,26.6
9,COc1ccccc1CNC(=O)C1CC2Cn3c(nc4cc5ccccc5cc43)C2N1C (stereo not shown),-43.8
10,O=C(NCCO)c1ccc(Oc2ccc(C(F)(F)F)cc2[N+](=O)[O-])cc1,-0.131
11,CCOC(=O)C1CCCN(C(=O)c2cc(-c3ccc(F)cc3)nc3ccccc23)C1 (stereo not shown),-33.8
12,COC(=O)c1sccc1-n1cccc1C(=O)N1CCOCC1,-44.5
13,CCOc1ccccc1Cn1c(=O)sc2ccccc21,7.43
14,CC(=O)c1ccc(NC(=O)C2CCCN(c3ncnc4c3nc3n4CCCCC3)C2)cc1 (stereo not shown),-24.1
15,CC(C)NC(=O)CSc1ncccc1-c1nc2ccccc2[nH]1,-17.1
16,Cc1ccc(S(=O)(=O)n2nc(OC(=O)c3ccccc3F)cc2N)cc1,9.49
17,Cl.O=C(NCCN1CCN(c2ccccc2)CC1)c1cccc(Cl)c1,-54.2
18,COc1ccc(Br)cc1CN(C)C(=O)Cc1ccc(OC)c(S(=O)(=O)N2CCOCC2)c1,-41
19,Oc1cccc(Nc2nc(-c3ccccc3)nc3ccccc23)c1,9.56
20,CC(=O)N1N=C(c2ccc(NS(C)(=O)=O)cc2)CC1c1ccc2nccnc2c1 (stereo not shown),-63.2
21,Cc1nc2c(-c3ccc(F)cc3)c(C)nn2c(C)c1CCC(=O)NCc1ccco1,-19.9
22,Cc1ccc(/C=N/n2c(C)nc3ccccc3c2=O)o1,10.9
23,Cc1cccc(N2CCN(c3nnnn3-c3ccccc3)CC2C)c1 (stereo not shown),-10.8
24,O=C(COc1cccc2cccnc12)N/N=C1\SCC(=O)N1Cc1ccccc1,-44.8

row,SMILES,"hERG current change (%, negative = inhibition) at 10uM [%]"
1,Cc1cccc(C)c1-n1c(C)cc(/C=N/NC(=O)c2ccncc2)c1C,-12
2,Fc1ccccc1Nc1nc(NCc2ccco2)nc(N2CCOCC2)n1,-15.8
3,Cc1cc(Br)ccc1NC(=O)c1ccc(-n2cncn2)c([N+](=O)[O-])c1,12.3
4,COc1ccc(OC)c(C(c2nnnn2Cc2ccccc2)N2CCN(C)CC2)c1.Cl (stereo not shown),3.17
5,O=C(NCCCc1ccccc1)C1CCN(S(=O)(=O)c2ccc(F)cc2)CC1,-60.7
6,Nc1ccc(C(=O)OCC(=O)c2cccc([N+](=O)[O-])c2)cc1,39.8
7,Cc1cc(Cl)c(C)c(S(=O)(=O)N2CCN(CC(=O)N3CCOCC3)CC2)c1Cl,-64.8
8,Cc1ccc(S(=O)(=O)N2CCC(C(=O)NNC(=O)c3ccccc3)CC2)cc1,18.9
9,O=C(CN(Cc1ccco1)C(=O)CNS(=O)(=O)c1ccc(Cl)cc1)NCc1ccco1,-55.4
10,CSc1ccccc1C(=O)N1CCN(c2ccc(F)cc2)CC1,-17.5
11,CCCC(=O)Nc1sc2c(c1C#N)CCCC2,4.29
12,Cc1cccc(CC(=O)N2CCC(N3CCC(C(=O)N4CCOCC4)CC3)CC2)c1,0.701
13,Clc1ccc(-c2c[n+](Cc3ccc(Br)cc3)c3n2CCCCC3)cc1.[Br-],-66.4
14,CCOC(=O)C1(Cc2cccc(F)c2)CCN(CC2CC2)CC1,-33.4
15,Nc1cccc(-c2cc3ccccc3oc2=O)c1,6.38
16,COc1ccccc1N1CCN(CC(=O)Nc2ccc(CN3CCCCC3)cc2)CC1.Cl,-11.5
17,O=C(CSc1nnc(-c2ccncc2)n1Cc1ccco1)N1c2ccccc2Sc2ccc(Cl)cc21,-2.92
18,O=C(Nc1ccccc1Cl)N1CCN(c2ccc3nnc(-c4ccc(F)cc4)n3n2)CC1,-42.1
19,O=C(CN1CCN(C(=O)c2ccco2)CC1)Nc1ccc(Br)cc1,5.38
20,COc1ccccc1C(c1nnnn1Cc1ccccc1)N1CCN(C2CCCC2)CC1.Cl (stereo not shown),-35.5
21,COC(=O)C1=C(C)N=c2s/c(=C/c3cccs3)c(=O)n2C1c1cccs1 (stereo not shown),-7.35
22,O=C(Nc1sc2c(c1C(=O)NCC(O)CO)CCCC2)c1ccccc1 (stereo not shown),6.02
23,CCc1ccccc1NC(=O)CSc1nc(-c2ccccc2)nn1C(=O)c1cccc([N+](=O)[O-])c1,-0.129
24,O=C(NCc1ccccc1)c1c(O)c2ccccc2[nH]c1=O,15.4

row,SMILES,"hERG current change (%, negative = inhibition) at 10uM [%]"
1,CN(Cc1ccc(OCC(O)CN(C)Cc2ccccc2)cc1)Cc1nccn1C (stereo not shown),-4.14
2,CC(=O)NC(CC(=O)OCC(=O)c1c(N)n(CC(C)C)c(=O)n(C)c1=O)c1ccccc1 (stereo not shown),-3.32
3,CN(C)CCCNC(=O)N1c2ccccc2Sc2ccccc21,1.39
4,O=C1CCN(CCc2ccccc2)CCN1[C@H](COc1ccccc1)Cc1ccccc1,-78.6
5,Cc1nc2ccccc2n1/N=C/c1ccc([N+](=O)[O-])s1,-12.3
6,Cc1onc(-c2ccccc2)c1CNC(=O)C1COc2ccccc2O1 (stereo not shown),-23
7,CC(C)C(=O)NC(=S)/C=C1/N(C)c2ccccc2C1(C)C,-1.42
8,Cn1c(SCc2ccccc2)nnc1-c1ccc2nonc2c1,-9.18
9,Cc1ccc(C(=O)N/C(=C\c2ccc(F)cc2)C(=O)NCCN2CCOCC2)cc1,-75.6
10,NS(=O)(=O)c1ccc(CCNC(=O)CCS(=O)(=O)c2ccc(Br)cc2)cc1,19.2
11,CC(=O)Nc1ccc(CN2CCN(Cc3ccc(C)cc3)C(CCO)C2)cc1 (stereo not shown),-34.5
12,CC(CC(=O)Nc1cccc(Cl)c1)c1ccccc1 (stereo not shown),-6.32
13,Cc1cc(OCc2cc(C(=O)N(C)C3CCOC3)no2)cc(C)c1Cl (stereo not shown),-73.6
14,O=C(CNC(=O)c1sc2ccccc2c1Cl)NC1CC1,3.65
15,O=C(CNc1cccc(C(F)(F)F)c1)Nc1cccc(S(=O)(=O)N2CCCC2)c1,-6.44
16,COc1ccc(Nc2nnc(-c3ccc(C)cc3)c3ccccc23)cc1C(=O)N1CCCCC1,-33.7
17,CCCCn1c(-c2csc3ccccc23)n[nH]c1=S,12.8
18,COc1ccccc1NC(=O)CSc1ncn(-c2ccccc2)n1,-41.1
19,CCCNC(=O)Cn1c(=O)oc2cc(S(=O)(=O)N3CCCC3)ccc21,11.9
20,O=C(CCNC(=O)c1ccccc1Cl)Nc1cc(S(=O)(=O)N2CCOCC2)ccc1N1CCCC1,-8.58
21,C[C@H](CCC(=O)NCC(=O)[O-])[C@H]1CC[C@H]2[C@@H]3[C@H](O)C[C@@H]4C[C@H](O)CC[C@]4(C)[C@H]3C[C@H](O)[C@]12C.O.[Na+],-21.4
22,CCN1CCN(c2ncc(C(=O)Nc3cc(Cl)ccc3OC)c3ccccc23)CC1,-61.5
23,O=C(CSc1ncnc2c1nnn2Cc1ccccc1F)NCC1CCCO1 (stereo not shown),-2.7
24,O=C(Nc1ncc(Br)s1)C1CCCN1S(=O)(=O)c1cccc2cccnc12 (stereo not shown),-3.36

row,SMILES,"hERG current change (%, negative = inhibition) at 10uM [%]"
1,CCN(CC)CCNC(=O)C(=O)Nc1ccc2c(c1)N(S(=O)(=O)c1cccs1)CCC2,-78.2
2,N=c1c2c(-c3ccccc3)c(-c3ccccc3)n(Cc3ccco3)c2ncn1CCCO,-68.5
3,COc1ccc(C(=O)NC(=S)N(CCC(C)C)c2c(N)n(Cc3ccccc3)c(=O)[nH]c2=O)cc1,-5.8
4,O=C(NCC1CCN(Cc2ccccc2Cl)CC1)Nc1cccc(Cl)c1,-72
5,CCN1C(=O)C(=O)N(Cc2ccc(OC)c(F)c2)C1=O,15.1
6,Cc1ccc(CNC(=O)Cn2cnc(S(=O)(=O)N3CCC(C)CC3)c2)o1,-62.1
7,O=C(COC(=O)c1cnccn1)c1ccc(Cl)cc1,24.4
8,CCCCN(C)CCn1c(=S)[nH]c2cc(OCC)c(OCC)cc2c1=O,-55.8
9,O=C(CCCn1cc([N+](=O)[O-])cn1)Nc1ccc2c(c1)OCO2,4.52
10,COC(=O)c1cc(S(=O)(=O)NCc2ccc(Br)cc2)c[nH]1,-16.1
11,Cn1c(C(=O)NCCCN2CCN(c3cccc(Cl)c3)CC2)cc2c(=O)n(C)c3ccccc3c21,9.13
12,COc1ccc(OC)c(CCNC(=O)C2CCN(c3ncnc4c3nc3n4CCCCC3)CC2)c1,-0.169
13,COCCNC(=O)c1ccc(CN2CCC(Cc3ccccc3)CC2)cc1,-11.6
14,CCC(CC)C(=O)NCCc1cc2c(C)ccc(C)c2[nH]c1=O,2.39
15,COc1ccc(C2=NC(=O)NC2c2ccc(OC)cc2)cc1 (stereo not shown),-29.4
16,CCCNC(=O)c1ccc2c(c1)ncn2-c1ccccc1OC,-60.3
17,CCc1ccc(NC(=O)c2sccc2-n2cccc2)cc1,-7.29
18,O=c1ccc2cc(S(=O)(=O)Nc3ccc(Br)cc3)ccc2o1,5.32
19,COc1ccc(C(=S)N2CCCC2)cc1C,4.72
20,O=C(CSc1nnc(-c2cccnc2)n1Cc1ccco1)c1ccc(Cl)c(Cl)c1,-45.2
21,COC(=O)N/N=C/c1cn(CCCOc2ccccc2)c2ccccc12,-4.14
22,COc1ccc(NC(=O)CSc2nnc(CNC(=O)COc3ccc(Cl)cc3)o2)c(OC)c1,-12.9
